From PubChem BioAssay (EPA / NIEHS)
Calls of active or inactive are those of the source. How the source made its calls: active means hit-call score of the fitted dose curve at least 0.9, where 1 is the maximum; inactive means score below 0.9.

Tests used:
Conditions in all cases: mRNA level, 48 h; actives raise or lower the signal
[1] = read-out: MicroRNA 122 (MIR122), gene 406906; test: LTEA_HepaRG_MIR122: Life Technologies and Expression Analysis (LTEA) Assay for MicroRNA 122 (MIR122) using HepaRG (AID 2283516); further: the transcript read is the microRNA miR-122
How it was run: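 Changes in transcript abundance, up or down relative to 0.5% DMSO vehicle, were scored after 48 h chemical treatment of HepaRG cells (maximum 100 uM). Quantification used TaqMan qRT-PCR normalized to housekeeping genes.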

[2] = read-out: matrix metalloproteinase-10 (MMP10), MMP10 (gene 4319); test: LTEA_HepaRG_MMP10: Life Technologies and Expression Analysis (LTEA) Assay for matrix metalloproteinase-10 (MMP10) using HepaRG (AID 2283517)
How it was run: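 Transcript levels come from Fluidigm qRT-PCR normalized to three housekeeping genes, with curves fitted bidirectionally against 0.5% DMSO. Human HepaRG cells were dosed for 48 hours at concentrations up to 100 uM.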

MYC, MYC (gene 4609) = test: LTEA_HepaRG_MYC: Life Technologies and Expression Analysis (LTEA) Assay for MYC using HepaRG (AID 2283518)
How it was run: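 Differentiated human HepaRG cells, plated 48 h then switched to serum-free induction medium, were exposed in duplicate for 48 h to 8-point half-log series up to 100 uM in 0.5% DMSO. MYC mRNA measured by qRT-PCR, normalized to ACTB/GAPDH/POLR2A.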

[3] = read-out: matrix metalloproteinase-3 (MMP3), MMP3 (gene 4314); test: LTEA_HepaRG_MMP3: Life Technologies and Expression Analysis (LTEA) Assay for matrix metalloproteinase-3 (MMP3) using HepaRG (AID 2283519)
How it was run: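 qRT-PCR read-out of MMP3 mRNA (normalised to three housekeeping genes) in HepaRG liver cells after 48 h chemical exposure; 8-point half-log series, top 100 uM, 0.5% DMSO vehicle. Bidirectional curve fitting against DMSO baseline.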

[4] = read-out: Paternally Expressed 10 (PEG10), PEG10 (gene 23089); test: LTEA_HepaRG_PEG10: Life Technologies and Expression Analysis (LTEA) Assay for Paternally Expressed 10 (PEG10) using HepaRG (AID 2283520);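 on AC50: PEG10 transcript by qRT-PCR normalised to ACTB GAPDH and POLR2A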
How it was run: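 After 48 h exposure of differentiated HepaRG cells (0.5% DMSO vehicle, eight concentrations up to 100 uM, duplicates), PEG10 mRNA was measured by TaqMan qRT-PCR. Values were normalised to endogenous control genes and analysed bidirectionally against vehicle.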

[5] = read-out: Nuclear factor NF-kappa-B p105 subunit (Homo sapiens) (UniProt P19838); test: LTEA_HepaRG_NFKB1: Life Technologies and Expression Analysis (LTEA) Assay for Nuclear Factor Kappa B Subunit 1 (NFKB1) using HepaRG (AID 2283521)
How it was run: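 Differentiated human HepaRG cells in serum-free induction medium with 0.5% DMSO were exposed for 48 h to eight half-log concentrations, top 100 uM, in duplicate. NFKB1 mRNA measured by Fluidigm TaqMan qRT-PCR, normalised to ACTB, GAPDH and POLR2A; bidirectional fit versus DMSO.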

[6] = read-out: Protein phosphatase 2A (PPP2R4), PTPA (gene 5524); test: LTEA_HepaRG_PPP2R4: Life Technologies and Expression Analysis (LTEA) Assay for Protein phosphatase 2A (PPP2R4) using HepaRG (AID 2283522)
How it was run: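 Using HepaRG cultures maintained in 0.5% DMSO, chemicals are tested 48 h at up to 100 uM in duplicate. Induction or suppression of PPP2R4 mRNA, measured by qRT-PCR, is fitted bidirectionally against the vehicle baseline.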

[7] = read-out: solute carrier (SLC22A1), SLC22A1 (gene 6580); test: LTEA_HepaRG_SLC22A1: Life Technologies and Expression Analysis (LTEA) Assay for solute carrier (SLC22A1) using HepaRG (AID 2283524)
How it was run: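 qRT-PCR readout (TaqMan, Fluidigm arrays) of SLC22A1 transcript, normalized to three housekeeping genes; bidirectional curve fit relative to 0.5% DMSO vehicle. Differentiated human HepaRG cells, 48 h chemical exposure, top concentration 100 uM, half-log steps, eight points.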

[8] = read-out: Pyruvate Dehydrogenase Kinase 4 (PDK4), PDK4 (gene 5166); test: LTEA_HepaRG_PDK4: Life Technologies and Expression Analysis (LTEA) Assay for Pyruvate Dehydrogenase Kinase 4 (PDK4) using HepaRG (AID 2283525)
How it was run: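 HepaRG (human liver line), 48 h chemical exposure, 8-pt half-log CRC top 100 uM, 0.5% DMSO vehicle, duplicates. Readout: TaqMan qRT-PCR of PDK4 mRNA, housekeeping-normalized; gain/loss fit relative to DMSO baseline.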

[9] = read-out: NAD(P)H dehydrogenase [quinone] 1 (NQO1), NQO1 (gene 1728); test: LTEA_HepaRG_NQO1: Life Technologies and Expression Analysis (LTEA) Assay for NAD(P)H dehydrogenase [quinone] 1 (NQO1) using HepaRG (AID 2283526)
How it was run: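 In this assay, gene expression is read by qRT-PCR after 48 h exposure of HepaRG cells to eight concentrations (max 100 uM, half-log) in 0.5% DMSO. Each chemical runs in duplicate, and activity is scored relative to vehicle.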

[10] = read-out: Nuclear factor erythroid 2-related factor 2 (Homo sapiens) (UniProt Q16236); test: LTEA_HepaRG_NFE2L2: Life Technologies and Expression Analysis (LTEA) Assay for Nuclear factor erythroid 2-related factor 2 (NFE2L2) Transcription Factor using HepaRG (AID 2283527)
How it was run: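 HepaRG, 48 h dosing, 8-pt half-log series from 100 uM in 0.5% DMSO, duplicates. Read-out: NFE2L2 mRNA by qRT-PCR (ACTB/GAPDH/POLR2A normalization). Bidirectional curve fit vs DMSO baseline.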

[11] = read-out: succinate dehydrogenase complex iron sulfur subunit B (SDHB), SDHB (gene 6390); test: LTEA_HepaRG_SDHB: Life Technologies and Expression Analysis (LTEA) Assay for succinate dehydrogenase complex iron sulfur subunit B (SDHB) using HepaRG (AID 2283528)
How it was run: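 HepaRG cells (~100,000/well, plated 48 h) exposed in duplicate for 48 h in serum-free induction medium to 8-point half-log series from 100 uM in 0.5% DMSO; mRNA by qRT-PCR normalised to ACTB, GAPDH, POLR2A; bidirectional fit versus DMSO.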

[12] = read-out: Signal transducer and activator of transcription 3 (Homo sapiens) (UniProt P40763); test: LTEA_HepaRG_STAT3: Life Technologies and Expression Analysis (LTEA) Assay for Signal transducer and activator of transcription (STAT3) using HepaRG (AID 2283529)
How it was run: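 HepaRG, 48 h exposure, 8-pt half-log series (top 100 uM), 0.5% DMSO vehicle, duplicates. Readout: STAT3 transcript by Fluidigm qRT-PCR, housekeeping-normalized; bidirectional fit vs DMSO baseline.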

[13] = read-out: solute carrier (SLCO1B1), SLCO1B1 (gene 10599); test: LTEA_HepaRG_SLCO1B1: Life Technologies and Expression Analysis (LTEA) Assay for solute carrier (SLCO1B1) using HepaRG (AID 2283530)
How it was run: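 Differentiated human HepaRG cells, plated 48 h, switched to serum-free induction medium and exposed in duplicate for 48 h to 8 half-log concentrations (top 100 uM) in 0.5% DMSO. SLCO1B1 mRNA by TaqMan qRT-PCR, normalized to ACTB/GAPDH/POLR2A.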

[14] = read-out: sulfotransferase 2A1 (SULT2A1), SULT2A1 (gene 6822); test: LTEA_HepaRG_SULT2A1: Life Technologies and Expression Analysis (LTEA) Assay for sulfotransferase 2A1 (SULT2A1) using HepaRG (AID 2283531)
How it was run: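 Differentiated human HepaRG cells in serum-free induction medium were exposed for 48 h to eight half-log concentrations (top 100 uM, 0.5% DMSO). SULT2A1 mRNA was measured by qRT-PCR, normalized to ACTB, GAPDH and POLR2A, and fitted bidirectionally against DMSO.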

[15] = read-out: Transforming Growth Factor (TGFA), TGFA (gene 7039); test: LTEA_HepaRG_TGFA: Life Technologies and Expression Analysis (LTEA) Assay for Transforming Growth Factor (TGFA) using HepaRG (AID 2283532)
How it was run: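 qRT-PCR read-out of TGFA transcript, normalized to three housekeeping genes, fitted bidirectionally against 0.5% DMSO baseline. Human HepaRG cultures received chemicals for 48 h at eight half-log concentrations, top 100 uM.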

TIMP1, TIMP1 (gene 7076) = test: LTEA_HepaRG_TIMP1: Life Technologies and Expression Analysis (LTEA) Assay for TIMP1 using HepaRG (AID 2283534);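 further: TaqMan qRT-PCR signal normalized to ACTB GAPDH and POLR2A housekeeping genes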
How it was run: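 Differentiated human HepaRG cells in serum-free induction medium were exposed 48 h to chemicals (8 half-log concentrations, top 100 uM, 0.5% DMSO). TIMP1 mRNA was quantified by TaqMan qRT-PCR, normalized to ACTB/GAPDH/POLR2A; bidirectional fit versus DMSO.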

[16] = read-out: Tumor necrosis factor receptor 1 (TNFRSF1A), TNFRSF1A (gene 7132); test: LTEA_HepaRG_TNFRSF1A: Life Technologies and Expression Analysis (LTEA) Assay for Tumor necrosis factor receptor 1 (TNFRSF1A) using HepaRG (AID 2283535)
How it was run: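 Differentiated human HepaRG cells were exposed in duplicate for 48 h in serum-free induction medium to eight concentrations (top 100 uM, half-log steps, 0.5% DMSO). TNFRSF1A mRNA was quantified by qRT-PCR, normalized to ACTB, GAPDH and POLR2A, then fitted bidirectionally against DMSO.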

[17] = read-out: Phosphatase and tensin (PTEN), PTEN (gene 5728); test: LTEA_HepaRG_PTEN: Life Technologies and Expression Analysis (LTEA) Assay for Phosphatase and tensin (PTEN) using HepaRG (AID 2283523)
How it was run: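 HepaRG, 48 h exposure, 8-pt half-log series from 100 uM top, 0.5% DMSO vehicle, duplicates. Readout: Fluidigm qRT-PCR of PTEN transcript; housekeeping normalization (ACTB, GAPDH, POLR2A). Gain or loss fitted relative to DMSO baseline.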

[18] = read-out: Transforming Growth Factor (TGFB1), TGFB1 (gene 7040); test: LTEA_HepaRG_TGFB1: Life Technologies and Expression Analysis (LTEA) Assay for Transforming Growth Factor (TGFB1) Transporter using HepaRG (AID 2283533)
How it was run: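 Differentiated human HepaRG cells in serum-free induction medium were exposed in duplicate for 48 h to eight concentrations (top 100 uM, half-log steps, 0.5% DMSO). TGFB1 mRNA was quantified by qRT-PCR, normalized to ACTB, GAPDH, POLR2A, and fitted bidirectionally against DMSO.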

Measured: AC50

Nuclear factor NF-kappa-B p105 subunit (Homo sapiens), sequence (P19838 whole entry, looked up): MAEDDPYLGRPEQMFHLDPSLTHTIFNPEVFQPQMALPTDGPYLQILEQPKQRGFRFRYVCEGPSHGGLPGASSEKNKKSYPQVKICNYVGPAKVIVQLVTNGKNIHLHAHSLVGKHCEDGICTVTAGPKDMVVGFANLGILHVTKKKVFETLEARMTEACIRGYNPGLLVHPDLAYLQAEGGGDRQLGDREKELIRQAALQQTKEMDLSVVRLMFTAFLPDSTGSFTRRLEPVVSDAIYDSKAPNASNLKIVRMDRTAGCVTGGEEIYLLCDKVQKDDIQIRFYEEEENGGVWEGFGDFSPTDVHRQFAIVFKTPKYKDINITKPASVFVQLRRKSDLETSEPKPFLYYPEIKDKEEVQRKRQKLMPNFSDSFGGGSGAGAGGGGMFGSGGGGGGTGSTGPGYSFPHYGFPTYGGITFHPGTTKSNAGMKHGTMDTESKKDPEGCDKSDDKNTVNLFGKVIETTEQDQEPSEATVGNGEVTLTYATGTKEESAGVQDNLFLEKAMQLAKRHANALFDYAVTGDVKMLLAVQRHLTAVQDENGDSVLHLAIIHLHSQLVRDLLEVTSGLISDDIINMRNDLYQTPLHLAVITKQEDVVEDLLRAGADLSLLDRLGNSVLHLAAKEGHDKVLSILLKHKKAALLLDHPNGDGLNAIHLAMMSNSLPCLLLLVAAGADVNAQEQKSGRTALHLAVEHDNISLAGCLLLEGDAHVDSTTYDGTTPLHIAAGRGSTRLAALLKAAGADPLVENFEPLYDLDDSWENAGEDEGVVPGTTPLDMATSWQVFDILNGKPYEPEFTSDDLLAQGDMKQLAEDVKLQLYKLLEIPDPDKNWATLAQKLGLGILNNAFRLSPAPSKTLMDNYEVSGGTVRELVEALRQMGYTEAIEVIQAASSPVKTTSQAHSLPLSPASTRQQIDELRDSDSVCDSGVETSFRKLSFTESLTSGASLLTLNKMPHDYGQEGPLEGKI
Nuclear factor erythroid 2-related factor 2 (Homo sapiens), sequence (Q16236 whole entry, looked up): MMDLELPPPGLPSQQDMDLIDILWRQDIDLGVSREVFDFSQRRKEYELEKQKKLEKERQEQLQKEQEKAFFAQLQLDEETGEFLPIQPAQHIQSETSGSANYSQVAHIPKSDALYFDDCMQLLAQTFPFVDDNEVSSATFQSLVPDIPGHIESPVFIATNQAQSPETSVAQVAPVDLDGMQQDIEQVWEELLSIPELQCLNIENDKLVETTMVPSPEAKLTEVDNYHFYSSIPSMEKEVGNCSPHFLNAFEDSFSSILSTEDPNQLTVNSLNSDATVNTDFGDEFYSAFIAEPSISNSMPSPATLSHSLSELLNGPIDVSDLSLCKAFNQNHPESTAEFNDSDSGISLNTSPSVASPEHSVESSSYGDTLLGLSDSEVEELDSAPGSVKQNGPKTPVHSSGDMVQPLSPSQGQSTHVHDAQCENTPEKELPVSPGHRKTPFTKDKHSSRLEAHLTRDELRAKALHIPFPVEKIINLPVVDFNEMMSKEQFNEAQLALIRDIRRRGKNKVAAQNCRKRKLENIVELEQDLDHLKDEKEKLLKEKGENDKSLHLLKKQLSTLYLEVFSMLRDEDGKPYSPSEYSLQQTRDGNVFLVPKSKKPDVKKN
Signal transducer and activator of transcription 3 (Homo sapiens), sequence (P40763 whole entry, looked up): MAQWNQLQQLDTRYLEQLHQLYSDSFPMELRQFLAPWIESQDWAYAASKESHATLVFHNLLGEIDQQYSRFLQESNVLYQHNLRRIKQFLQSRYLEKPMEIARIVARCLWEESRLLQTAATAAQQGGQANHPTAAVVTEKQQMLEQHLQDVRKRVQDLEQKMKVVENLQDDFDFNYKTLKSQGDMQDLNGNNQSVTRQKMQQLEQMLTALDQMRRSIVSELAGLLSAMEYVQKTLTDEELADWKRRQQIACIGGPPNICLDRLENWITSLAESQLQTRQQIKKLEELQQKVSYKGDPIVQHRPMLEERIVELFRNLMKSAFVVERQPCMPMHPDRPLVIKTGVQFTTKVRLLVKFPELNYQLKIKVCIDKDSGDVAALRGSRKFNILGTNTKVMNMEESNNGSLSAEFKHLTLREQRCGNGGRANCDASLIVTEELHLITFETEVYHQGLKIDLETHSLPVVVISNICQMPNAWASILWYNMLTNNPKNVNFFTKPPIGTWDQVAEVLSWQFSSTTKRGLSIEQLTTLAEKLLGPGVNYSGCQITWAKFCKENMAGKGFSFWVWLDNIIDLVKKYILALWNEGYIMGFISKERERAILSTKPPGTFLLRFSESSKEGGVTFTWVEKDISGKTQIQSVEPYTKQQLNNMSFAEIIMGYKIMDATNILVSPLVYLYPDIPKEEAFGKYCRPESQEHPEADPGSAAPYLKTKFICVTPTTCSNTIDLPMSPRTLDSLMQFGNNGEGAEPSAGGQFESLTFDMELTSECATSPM

COc1ccc(OC(F)(F)F)cc1CN[C@H]1CCCN[C@H]1c1ccccc1
active: [2] 75.8 µM | MYC, MYC (gene 4609) 7.25 µM | [3] 80.2 µM | [4] 55.2 µM | [6] 90 µM | [7] 50 µM | [10] 14.7 µM | [12] 73.4 µM | [14] 81.2 µM | [16] 93.1 µM
inactive: [1] | [5] | [8] | [9] | [11] | [13] | [15] | TIMP1, TIMP1 (gene 7076)

CN(C)C(=O)NC1(c2ccccc2)CCN(CC[C@@]2(c3ccc(F)c(F)c3)CN(C(=O)c3ccccc3)CCO2)CC1
active: [4] 1.35 µM | [7] 9.33 µM | [8] 21.1 µM | [14] 25.3 µM
not listed: [5] | [18]
inactive: all other assays above

O=C(O)CN(CC(=O)O)CC(=O)O
not listed: [1] | [10]
inactive: all other assays above

CS(=O)(=O)c1ccc([C@@H](C[C@H]2CCC(=O)C2)C(=O)Nc2cnccn2)cc1Cl
active: MYC, MYC (gene 4609) 1.14 µM | [3] 1.16 µM | [5] 1.38 µM | [6] 0.49 µM | [17] 10.1 µM | [7] 2.77 µM | [8] 0.913 µM | [9] 17.9 µM | [12] 50 µM | [13] 1.01 µM | [15] 0.938 µM | [18] 1.22 µM | [16] 14.8 µM
inactive: [2] | [4] | [11] | [14] | TIMP1, TIMP1 (gene 7076)

CC(C)(O)c1ccc(CNC(=O)c2cccnc2Oc2ccc(F)cc2)cc1
active: [3] 73.2 µM
not listed: [1] | [5]
inactive: all other assays above

CC1=C(C)S(=O)(=O)CCS1(=O)=O
active: MYC, MYC (gene 4609) 72.6 µM | [6] 74.4 µM | [7] 82.1 µM | [8] 62 µM | [13] 88.2 µM | [15] 50 µM
not listed: [1] | [10] | [18]
inactive: all other assays above

CCCCCCCCCC[N+](C)(C)[O-]
not listed: [1] | [5] | [10] | [18]
inactive: all other assays above

CCCCCCCCCCCCCCCCO
active: [8] 66.3 µM | [14] 50 µM
not listed: [1] | [10] | [18]
inactive: all other assays above
